Hits are enriched below; roughly 1.1% of the tested compounds scored in any of these assays.
OPRM1-OPRD1 inv = inverse agonists of human mu-delta opioid receptor heterodimerization. P35372+P41143. cell-based MOR-DOR heterodimer luminescence, inverse agonism. inhibition, % at 9.3 µM. 340,000 tested, 0.21% active; in the data active = inhibition above about 22%, passing the limit was not always enough;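 also: 0% = cells with DMSO and 100% = wells without cells with DMSO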
OPRM1-OPRD1 ag = agonists of human mu-delta opioid receptor heterodimerization; AID 504326; activation, % at 9.3 µM; 340,000 tested, 0.3% active; cells, OPRM1-OPRD1 heterodimerization, luminescence;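 also: 0% = vehicle-treated cells and 100% = reference agonist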
HTR5A inv ctr = counter-screen for OPRM1-OPRD1 inverse agonists: human HTR5A inverse agonism | P47898 | HTR5A cell line, luminescence | inhibition, % at 9.3 µM | 340,000 tested, 0.083% active; in the data active = inhibition mostly above about 23%, no sharp cut-off; inactive = mostly below about 18%;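 also: 0% = cells with DMSO and 100% = no-cell wells with DMSO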
Target sequence (P47898 whole entry, looked up): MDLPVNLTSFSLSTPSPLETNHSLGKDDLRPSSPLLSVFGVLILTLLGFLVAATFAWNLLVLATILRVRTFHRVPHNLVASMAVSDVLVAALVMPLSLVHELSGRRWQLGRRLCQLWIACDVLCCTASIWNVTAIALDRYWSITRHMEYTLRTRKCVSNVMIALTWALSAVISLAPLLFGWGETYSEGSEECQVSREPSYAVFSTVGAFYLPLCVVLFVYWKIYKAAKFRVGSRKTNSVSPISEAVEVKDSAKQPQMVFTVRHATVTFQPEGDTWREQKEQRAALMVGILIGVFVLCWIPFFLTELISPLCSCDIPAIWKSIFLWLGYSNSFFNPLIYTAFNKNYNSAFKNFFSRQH
Bfl-1 A1 inh = inhibitors of the anti-apoptotic protein A1, read as caspase activation; MEF A1-2A-BIM cells, Caspase-Glo 3/7 luminescence, 3 h; percent of clofoctol response, vehicle zero; caspase activation, % (test concentration not listed); 330,000 tested, 0.066% active; AID 2462;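 active = over half of replicate activation scores above 10%, or exactly half above 10 with the replicate mean above 10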
HTR5A ag ctr = counter-screen for OPRM1-OPRD1 agonists: human HTR5A agonism. HTR5A agonist assay, luminescence, cell-based. activation, % at 9.3 µM. 340,000 tested, 0.61% active; in the data active = activation mostly above about 9.5%, no sharp cut-off; inactive = mostly below about 7.6%;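 also: 0% = cells with vehicle only and 100% = reference agonist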
MOR-DOR ag conf = confirmation of human OPRM1-OPRD1 heterodimerization agonists | shares compounds with OPRM1-OPRD1 ag | 830 tested, 45% active | cells, MOR-DOR heterodimerization, luminescence complementation | activation, % at 9.3 µM;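 also: 0% = vehicle-treated cells and 100% = reference agonist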
HTR5A ag counter = HTR5A agonism, opioid heterodimer counter-screen; shares compounds with OPRM1-OPRD1 ag; AID 504905; activation, % at 9.3 µM; HTR5A agonist counterscreen, cell luminescence; 830 tested, 8% active; in the data active = activation above about 17%;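 also: 0% = vehicle-treated cells and 100% = reference agonist response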
Active calls of the source: *; i = inactive; nt = no result given. Rule as the data show it, unless noted: active = activation above about 18%; inactive = the rest.

SMILES	OPRM1-OPRD1 inv	OPRM1-OPRD1 ag	HTR5A inv ctr	Bfl-1 A1 inh	HTR5A ag ctr	others
O=C(CSc1ccc(Cl)cc1)Nc1cccc(-c2nc3ccccc3[nH]2)c1	-203	34*	-6	0	2	MOR-DOR ag conf=13;HTR5A ag counter=8
COc1ccc(CC(C)CC(=O)Nc2ccc(OC)cc2)cc1 (centres undefined)	5	-1	19	0	-5
CCOc1ccc(C2C(C#N)=C(N)N(c3sc4c(c3C#N)CCCC4)C3=C2C(=O)CCC3)cc1 (centres undefined)	-483	79*	-6	0	2	MOR-DOR ag conf=4;HTR5A ag counter=3
Cn1c(-c2ccc(-c3ccccc3)cc2)c[nH]c1=S	41*	-7	46*	-3	-10
CCN(Cc1ccccc1)S(=O)(=O)c1ccc(C(=O)N(CCCN(C)C)c2nc3c(F)cccc3s2)cc1	i	144*	-6	1	-1	MOR-DOR ag conf=26*;HTR5A ag counter=3
Cc1cc(NC(=O)c2cccc(S(=O)(=O)N3CCC(C)CC3)c2)no1	9	-2	14	0	-1
Fc1ccc(/C=C\c2nccc3c2[nH]c2ccccc23)cc1	-87	19*	-17	2	8	MOR-DOR ag conf=33*;HTR5A ag counter=37*
O=C(N/N=C/c1c[nH]c2ccccc12)c1cc(-c2ccc(-c3ccccc3)cc2)n[nH]1	-19	4	-21	0	12*
Cc1cc(C)c(OCC(=O)OCC(=O)NC2CCC(C)CC2)c(C)c1 (centres undefined)	-16	2	-30	0	10
O=C(Cn1c(=O)n(CCC(=O)N2CCCCC2)c(=O)c2sccc21)NCc1ccccc1	12	-2	-8	-2	13*
CN(C)C(CNC(=O)c1ccc2ccccc2c1)c1ccco1 (centres undefined)	-158	30*	-3	0	1	MOR-DOR ag conf=33*;HTR5A ag counter=4
Cc1cc(C)cc(NC(=O)Cn2nnc(C(=O)NCCc3ccccc3)c2N)c1	-104	21*	-6	1	7	MOR-DOR ag conf=12;HTR5A ag counter=8
O=C(O)CSc1ccc2ccccc2n1	-8	1	-5	-1	2
COc1cc(/C=N/NC(N)=S)ccc1OCC(=O)Nc1ccc(C)c(C)c1	-125	22*	7	0	-3	MOR-DOR ag conf=10;HTR5A ag counter=0
Cc1ccc(NC(=O)Cn2c(O)c(N=NC(N)=S)c3ccccc32)cc1	-91	20*	-32	-1	8	MOR-DOR ag conf=9;HTR5A ag counter=6
COc1cc([C@H]2Oc3c(OC)cc(CCCO[C@@H]4O[C@H](CO)[C@@H](O)[C@H](O)[C@H]4O)cc3[C@@H]2CO)ccc1O	-3	1	-5	0	1
CCN1C(c2ccccc2)=C(c2ccccc2)S/C1=C/C=C1\SC(=S)N(C)C1=O	-299	48*	-31	nt	11	MOR-DOR ag conf=441*;HTR5A ag counter=29*
CCC(=O)c1ccc(OCC(=O)OCC(=O)N2CCc3ccccc32)cc1	15	-3	1	0	4
CC(=O)NC(CC(=O)NCC(c1ccco1)N(C)C)c1ccccc1 (centres undefined)	i	195*	-43	0	4	MOR-DOR ag conf=226*;HTR5A ag counter=-1
Cc1ccc(C)c(-n2cc(CNCCc3cnccn3)c(-c3ccccc3)n2)c1	-275	54*	-25	0	8	MOR-DOR ag conf=79*;HTR5A ag counter=-1
CN1CCC(CC(C(=O)N2CCCC2)(c2ccccc2)c2ccccc2)C1 (centres undefined)	-307	63*	1	nt	0	MOR-DOR ag conf=4;HTR5A ag counter=-1
CN1C(=O)CSc2ccc(NC(=O)N3CCN(c4ccccn4)CC3)cc21	-218	36*	-2	3	1	MOR-DOR ag conf=26*;HTR5A ag counter=8
COC(=O)NCC(c1ccc2c(c1)OCO2)N1CCN(c2ccccc2)CC1 (centres undefined)	i	217*	-4	0	0	MOR-DOR ag conf=193*;HTR5A ag counter=1
CC(C)[C@H](NC(=O)c1ccccc1)C(=O)OCC(=O)Nc1ccc(S(=O)(=O)N2CCOCC2)cc1	17	-4	-11	2	3
CN1C2C=C(N(CCc3ccccc3)C(=O)c3ccc(Cl)cc3)CC1CC2 (centres undefined)	-377	73*	5	0	1	MOR-DOR ag conf=89*;HTR5A ag counter=-4
SMILES	OPRM1-OPRD1 inv	OPRM1-OPRD1 ag	HTR5A inv ctr	Bfl-1 A1 inh	HTR5A ag ctr	others
Cc1ccccc1C(=O)NNC(=O)c1cccn1C	1	0	20	-1	-5
CCN(CC)CCNCc1cc(Cl)c(OCC(=O)Nc2ccccc2)c(OC)c1	1	0	4	2	0
O=C1C=C(c2c(O)ccc3ccccc23)c2ccccc2C1=O	-280	54*	-39	nt	10	MOR-DOR ag conf=47*;HTR5A ag counter=14
COc1ccc(S(=O)(=O)N(CC(=O)N2CCOCC2)Cc2ccccc2)cc1C	5	-1	-24	0	-5
Cc1cc(=O)oc2cc(OC(C)C)ccc12	9	-2	-7	0	1
CNC(=O)C1CC(=O)N(c2ccc(OCC(=O)Nc3ccc(F)cc3)cc2)C1 (centres undefined)	-4	1	-13	nt	4
Cn1c(CNC(=O)Cc2ccc3c(c2)OCO3)nnc1SCc1ccccc1	-5	1	-2	-1	1
O=C(N/N=C/c1c[nH]c2ccccc12)c1cc(-c2ccccc2)n[nH]1	-21	3	6	0	-3
CCc1cc2c(COC(=O)c3cccc(NS(C)(=O)=O)c3)cc(=O)oc2cc1O	-86	10	-16	0	12*
O=C(NNC(=O)C1CCC(C(=O)NNC(=O)c2cccs2)CC1)c1cccs1 (centres undefined)	3	-1	-3	0	4
O=C(N[C@H]1C/C=C\C[C@H](CC(=O)N(CCO)Cc2ccccc2)C(=O)N[C@H](Cc2c[nH]c3ccccc23)COC1=O)OCC1c2ccccc2-c2ccccc21	-154	29*	-7	0	-1	MOR-DOR ag conf=35*;HTR5A ag counter=4
COc1ccccc1C(=O)NC(CCSC)C(=O)OC(C)C(N)=O (centres undefined)	15	-3	-5	1	2
COc1ccc(-c2nc(CN3CCN(C(=O)c4ccco4)CC3)c(C)o2)c(F)c1	10	-2	-10	0	4
Cc1onc(-c2ccc(Cl)cc2)c1-c1ccnc(SCC(=O)Nc2ccc(C(C)C)cc2)n1	-294	56*	-6	1	2	MOR-DOR ag conf=0;HTR5A ag counter=-3
NNC(=O)c1csc(-c2cccc(C(F)(F)F)c2)n1	-12	3	3	1	-1
Cc1ccc(OCCN2C(=O)C(=O)c3cc(C)ccc32)cc1	23	-4	7	2	0
Nc1c(C(=O)Nc2ccc(S(=O)(=O)N3CCCC3)cc2)sc2nc3cc4c(cc3cc12)CCC4	-13	2	15	-1	0
Cc1ccc2c(c1C)-c1c(ccc(C)c1C)C(=O)C2=O	-93	21*	-12	nt	3	MOR-DOR ag conf=21*;HTR5A ag counter=6
COc1ccc(NS(=O)(=O)c2cccc(C(=O)NCc3ccccc3CN3CCCC3)c2)cc1	2	-1	-36	0	12*
COc1ccc(C(=O)Nc2ccccc2N2CCN(C(=O)c3ccccc3)CC2)cc1Br	4	-1	-22	0	2
